The values below come from PubChem BioAssay (Tox21).

Molecules are shown by their SMILES. A number with no mark means an inactive call. Results filed as inconclusive are left out. Activity calls are given as the source filed them. Unless noted, the call rests on the fitted dose curve; in most records, active means well fitted curve in the direction sought with a large enough effect in the repeat runs; inconclusive means weak or mixed curves; inactive means no such curve, though single readings can be large; an effect the other way counts as inactive or inconclusive.

Assay [1] addresses Estrogen receptor beta (Homo sapiens) (UniProt Q92731). Kind of assay: qHTS assay to identify small molecule agonists of the estrogen receptor beta (ER-beta) signaling pathway (AID 1259377; active means well fitted activation curve with a large enough effect in the signal ratio in the repeat runs, not every such curve was filed as active; the % refers to the signal ratio). In short, it runs like this:
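Measured by fluorescence intensity from a B/G FRET beta-lactamase substrate (2 h, room temperature) in ER-beta-UAS-bla HEK293T cells treated with DMSO-dissolved compounds for 16 hr at 37C and 5% CO2.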
A general note: Quantitative high-throughput screening tests each substance at several concentrations.

A short description of assay [2]: qHTS assay to identify small molecule agonists of the androgen receptor (AR) signaling pathway in the presence of an antagonist - cell viability counter screen (AID 1259379). Further: nearly all actives have a fitted effect of over 25% in size. Further: potency means the concentration at half of the fitted maximal effect.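 On activity change, negative = cytotoxicity: MDA-kb2 human breast cancer cells carrying an MMTV luciferase reporter; series mostly up to about 92 µM.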 Summed up: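 Cells: MDA-kb2 (MMTV-luc, AR and GR elements), 3,000/well, 5 hr settle. Added: nilutamide 3.0uM final, then compounds (15 conc.). Incubation: 16 hr, 37C, no CO2. Read-out: CellTiter-Fluor, 1 hr, fluorescence.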

Assay [3] in a line: qHTS assay to identify small molecule agonists of the estrogen receptor beta (ER-beta) signaling pathway - cell viability counter screen (AID 1259380). Further: nearly all actives have a fitted effect of over 30% in size. Further: potency means the concentration at half of the fitted maximal effect. In short, it runs like this:
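HEK293T ER-beta-UAS-bla; 2% CS-FBS; 6 hr pre-plate, 16 hr cpd at 37C/5% CO2; LiveBLAzer read first, then CellTiter-Glo 30 min RT, luminescence.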

Assay [4] has as its target Androgen receptor (Homo sapiens) (UniProt P10275). The experiment in a line: qHTS assay to identify small molecule agonists of the androgen receptor (AR) signaling pathway in the presence of an antagonist (AID 1259381; calls by dose curve; further: nearly all actives have a fitted effect of over 15% in size). Summed up:
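MDA-kb2 cells, 3,000/well, rested 5hr at 37C/0% CO2 → nilutamide 3.0uM final or buffer → compounds, 15 conc. → 16hr at 37C → ONE-Glo, 30min RT → luminescence.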

Assay [5] can be described thus: qHTS assay to identify small molecule antagonists of the estrogen receptor beta (ER-beta) signaling pathway - cell viability counter screen (AID 1259382). Further: nearly all actives have a fitted effect of over 55% in size. Further: potency means the concentration at half of the fitted maximal effect. On activity change, negative = cytotoxicity: series mostly up to about 92 µM. Summed up:
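Cells: ER-beta-UAS-bla HEK293T, 2,000/well, 2% CS-FBS, 6 hr settle. Cpd + E2 (1nM final), 16 hr, 37C/5% CO2. Bla FRET substrate 2 hr RT, then CellTiter-Glo 30 min RT, luminescence.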

Assay [6] can be described thus: qHTS assay to identify small molecule agonists or antagonists of the thyroid stimulating hormone receptor (TSHR) signaling pathway - wild type cell line counter screen (AID 1259384; calls by dose curve). Summed up: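 Wild-type HEK293 cells were plated 18 h at 37 C/5% CO2, pin-dosed with compound plus Ro20-1724 medium, held 30 min at room temperature, then given cAMP-d2 and anti-cAMP-cryptate; fluorescence was read after 1 h. Fifteen concentrations, triplicate.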

For assay [7], the target named is Thyrotropin receptor (Homo sapiens) (UniProt P16473). The experiment in a line: qHTS assay to identify small molecule antagonists of the thyroid stimulating hormone receptor (TSHR) signaling pathway (AID 1259385; calls by dose curve; further: nearly all actives have a fitted effect of over 20% in size). In short, it runs like this:
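TSHR-HEK293 cells were plated and held 18 h at 37C/5% CO2, then given compound plus Ro20-1724 and stimulated with TSH at 1.5 ng/mL final. After 30 min at room temperature, cAMP was detected with cAMP-d2/anti-cAMP-cryptate (1 h) by fluorescence.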

Assay [8] has as its target Progesterone receptor (Homo sapiens) (UniProt P06401). Kind of assay: qHTS assay to identify small molecule agonists of the progesterone receptor (PR) signaling pathway (AID 1346784; calls by dose curve; further: nearly all actives have a fitted effect of over 30% in size). Summed up: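 The screen uses PR-UAS-bla HEK 293T cells in charcoal-stripped serum (2%). Compounds are applied for 16 hr at 37C after a 6 hr pre-incubation, and reporter activity is detected with a FRET beta-lactamase substrate after 2 hr at room temperature.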

For assay [9] the target is unchanged. Kind of assay: qHTS assay to identify small molecule antagonists of the progesterone receptor (PR) signaling pathway (AID 1346795; active means well fitted inhibition curve with a large enough effect in the signal ratio in the repeat runs, not every such curve was filed as active; the % refers to the signal ratio; further: potency means the concentration at half of the fitted maximal effect). Summed up:
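After 6 hr plating at 37C in 2% stripped-serum medium, PR-UAS-bla HEK293T cells got compounds, then 1 nM R5020. Sixteen hours later, LiveBLAzer substrate was applied for 2 hr at room temperature and fluorescence was recorded.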

A short description of assay [10]: qHTS assay to identify small molecule agonists of the progesterone receptor (PR) signaling pathway - cell viability counter screen (AID 1346799; calls by dose curve; further: nearly all actives have a fitted effect of over 45% in size; further: potency means the concentration at half of the fitted maximal effect). Summed up: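 Viability was scored by ATP luminescence (CellTiter-Glo, 30 min, room temperature) in the same wells used for the reporter readout, after 16 hr compound exposure of PR-UAS-bla HEK293T cells.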
The nature of assay [11]: qHTS assay to identify small molecule antagonists of the TGF-beta/Smad signaling pathway - cell viability counter screen (AID 1346824). Further: nearly all actives have a fitted effect of over 50% in size. In short, it runs like this:
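SBE-bla HEK 293T cells were plated overnight at 37 C, then given compounds in DMSO plus TGF-beta1 (added as 0.25 ng/mL solution) for 5 hr. After the bla read, CellTiter-Glo was added to the same wells and luminescence read after 30 min at room temperature.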

The nature of assay [12]: qHTS assay to identify small molecule agonists of the TGF-beta/Smad signaling pathway - cell viability counter screen (AID 1346829). Further: top concentration of the series differs between compounds; nearly all actives have a fitted effect of over 45% in size. Summed up: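 SBE-bla HEK 293T cells plated overnight, compound exposure 5 hr at 37 C. Viability read in the same wells by CellTiter-Glo luminescence after 30 min at room temperature, following the beta-lactamase read.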
Assay [13] in a line: qHTS assay to identify small molecule agonists of the TGF-beta/Smad signaling pathway (AID 1346859; active means well fitted activation curve with a large enough effect in the signal ratio in the repeat runs, not every such curve was filed as active; the % refers to the signal ratio; further: series mostly up to about 77 µM). Summed up: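 Dual-wavelength fluorescence (460/530 nm emission) quantified beta-lactamase expression under the Smad binding element in HEK 293T cells following 5 hr compound treatment at 37 C.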
The target of assay [14] is Thyrotropin-releasing hormone receptor (Homo sapiens) (UniProt P34981). The experiment in a line: qHTS assay to identify small molecule antagonists of the thyrotropin-releasing hormone receptor (TRHR) signaling pathway (AID 1346877; active means well fitted inhibition curve with a large enough effect in the repeat runs, not every such curve was filed as active; further: series mostly up to about 51 µM). Summed up: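 Intracellular calcium fluorescence, read kinetically every second over 3 min, reports TRH-evoked signalling in HEK293 cells carrying TRHR. Test compounds were added 5 min ahead of a 1 nM TRH challenge.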
Thyrotropin-releasing hormone receptor (Homo sapiens), sequence (P34981 whole entry, looked up): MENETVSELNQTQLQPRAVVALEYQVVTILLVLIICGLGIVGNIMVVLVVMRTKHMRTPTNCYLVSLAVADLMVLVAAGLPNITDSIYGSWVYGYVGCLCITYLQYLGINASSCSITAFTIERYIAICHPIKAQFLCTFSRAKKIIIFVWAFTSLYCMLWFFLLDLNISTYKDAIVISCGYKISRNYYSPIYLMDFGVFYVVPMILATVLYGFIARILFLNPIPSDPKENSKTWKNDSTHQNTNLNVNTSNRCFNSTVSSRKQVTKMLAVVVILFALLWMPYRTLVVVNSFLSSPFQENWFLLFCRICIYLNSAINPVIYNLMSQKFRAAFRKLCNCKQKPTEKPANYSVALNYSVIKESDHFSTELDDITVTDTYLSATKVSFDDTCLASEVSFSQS

Assay [15] shares this target. Kind of assay: qHTS assay to identify small molecule agonists of the thyrotropin-releasing hormone receptor (TRHR) signaling pathway (AID 1346891; calls by dose curve;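 further: HEK293 cells expressing TRHR with calcium dye readout; series mostly up to about 58 µM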). In short, it runs like this:
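Kinetic fluorescence (3 min, 1 s intervals) reported intracellular calcium after compound transfer onto TRHR-Hek293 cells pre-loaded with dye for 2 h at 37 °C.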

Assay [16] is described as follows: Human pregnane X receptor (PXR) small molecule agonists, qHTS cell viability counter screen (AID 1346977). Further: nearly all actives have a fitted effect of over 50% in size. Further: potency means the concentration at half of the fitted maximal effect. In short, it runs like this:
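HepG2 cells stably carrying the PXR-Luc reporter are cultured with 5% charcoal-stripped FBS and treated with compounds for 24hr. CellTiter-Fluor is added at 23hr and fluorescence is read after 1hr.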

Assay [17] deals with Estrogen receptor (Homo sapiens) (UniProt P03372). Kind of assay: qHTS assay to identify small molecule agonists of the estrogen receptor alpha (ER-alpha) signaling pathway in the presence of an antagonist (AID 1259383; calls by dose curve; further: top concentration of the series differs between compounds; nearly all actives have a fitted effect of over 15% in size). Summed up:
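VM7Luc4E2, endog. ER-alpha + 4×ERE-luc; charcoal-stripped FBS, phenol red-free, 5 d; 24hr plating; +10.0nM ICI-182,780 (final); cpds 15 conc, 22hr, 37C/5% CO2; ONE-Glo luminescence.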

The target in assay [18] is Estrogen receptor beta (Homo sapiens) (UniProt Q92731). The experiment in a line: qHTS assay to identify small molecule antagonists of the estrogen receptor beta (ER-beta) signaling pathway (AID 1259378; active means well fitted inhibition curve with a large enough effect in the signal ratio in the repeat runs, not every such curve was filed as active; the % refers to the signal ratio). Summed up: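 ER-beta-UAS-bla HEK293T (GripTite) cells in 2% charcoal-stripped FBS medium were preincubated 6 hr at 37C, dosed with compound, then stimulated with 1 nM E2 (final) for 16 hr; beta-lactamase reporter read by B/G FRET fluorescence after 2 hr substrate loading.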
Estrogen receptor beta (Homo sapiens), sequence (Q92731 whole entry, looked up): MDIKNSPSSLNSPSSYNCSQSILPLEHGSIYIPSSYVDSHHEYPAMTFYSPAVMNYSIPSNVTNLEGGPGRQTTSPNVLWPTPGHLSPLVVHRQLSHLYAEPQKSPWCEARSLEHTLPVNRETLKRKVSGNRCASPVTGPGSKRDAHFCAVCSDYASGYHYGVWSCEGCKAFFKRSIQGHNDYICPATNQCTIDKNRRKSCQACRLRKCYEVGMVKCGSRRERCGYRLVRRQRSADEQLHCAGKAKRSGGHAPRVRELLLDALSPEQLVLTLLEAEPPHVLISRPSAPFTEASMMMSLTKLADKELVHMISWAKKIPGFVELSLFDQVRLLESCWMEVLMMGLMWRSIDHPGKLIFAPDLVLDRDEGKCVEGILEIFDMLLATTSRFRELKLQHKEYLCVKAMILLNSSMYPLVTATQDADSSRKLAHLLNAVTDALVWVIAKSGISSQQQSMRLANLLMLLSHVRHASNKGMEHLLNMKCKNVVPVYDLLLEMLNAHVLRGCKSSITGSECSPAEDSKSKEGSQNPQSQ

Assay [19] is described as follows: qHTS assay to identify small molecule agonists of the estrogen receptor alpha (ER-alpha) signaling pathway in the presence of an antagonist - cell viability counter screen (AID 1259386).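 Further: series mostly up to about 92 µM; cells exposed to compounds for 22 h at 37 °C before the viability read; nearly all actives have a fitted effect of over 30% in size.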 In short, it runs like this:
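VM7Luc4E2, stripped-serum pre-culture 5 d; 24hr plating; +ICI-182,780 10.0nM final; cpds 15 conc, 22hr, 37C/5% CO2; CellTiter-Fluor added at 21hr, fluorescence 1hr later.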

The nature of assay [20]: qHTS assay to identify small molecule antagonists of the progesterone receptor (PR) signaling pathway - cell viability counter screen (AID 1346798). Further: nearly all actives have a fitted effect of over 50% in size. Further: potency means the concentration at half of the fitted maximal effect. On activity change, negative = cytotoxicity: series mostly up to about 92 µM. Summed up: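 Viability was determined by ATP-based luminescence (CellTiter-Glo) in PR-UAS-bla HEK293T cells cultured in 2% charcoal-stripped serum and incubated 16 hr with compounds under R5020 stimulation.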
On the % scale 0 is the no-effect control and ±100 the full control effect.

Progesterone receptor (Homo sapiens), sequence (P06401 whole entry, looked up): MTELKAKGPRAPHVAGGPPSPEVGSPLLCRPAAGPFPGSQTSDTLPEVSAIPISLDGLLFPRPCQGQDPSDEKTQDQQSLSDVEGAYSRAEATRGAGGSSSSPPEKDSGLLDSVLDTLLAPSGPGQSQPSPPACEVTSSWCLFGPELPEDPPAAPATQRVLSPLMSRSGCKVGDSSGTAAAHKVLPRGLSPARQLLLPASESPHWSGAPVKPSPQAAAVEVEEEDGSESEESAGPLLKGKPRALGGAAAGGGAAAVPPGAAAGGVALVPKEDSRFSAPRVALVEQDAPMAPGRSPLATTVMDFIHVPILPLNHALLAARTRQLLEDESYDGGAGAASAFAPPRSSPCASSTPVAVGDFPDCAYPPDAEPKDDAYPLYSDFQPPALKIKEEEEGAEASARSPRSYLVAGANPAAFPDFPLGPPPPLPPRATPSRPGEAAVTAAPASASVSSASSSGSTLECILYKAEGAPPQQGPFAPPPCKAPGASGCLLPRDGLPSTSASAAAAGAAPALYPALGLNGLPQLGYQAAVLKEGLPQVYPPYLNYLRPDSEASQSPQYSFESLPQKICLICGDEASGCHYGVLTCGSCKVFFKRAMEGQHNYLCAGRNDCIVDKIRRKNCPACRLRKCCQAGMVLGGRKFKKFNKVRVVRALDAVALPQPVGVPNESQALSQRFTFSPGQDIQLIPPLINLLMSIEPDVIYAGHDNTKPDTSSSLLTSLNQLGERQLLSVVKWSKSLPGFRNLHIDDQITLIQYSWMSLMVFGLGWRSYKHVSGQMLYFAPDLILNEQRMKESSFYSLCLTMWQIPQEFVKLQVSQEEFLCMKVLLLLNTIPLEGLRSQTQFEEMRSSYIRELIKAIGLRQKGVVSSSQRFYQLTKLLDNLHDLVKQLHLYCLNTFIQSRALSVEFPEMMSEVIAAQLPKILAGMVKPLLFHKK
Androgen receptor (Homo sapiens), sequence (P10275 whole entry, looked up): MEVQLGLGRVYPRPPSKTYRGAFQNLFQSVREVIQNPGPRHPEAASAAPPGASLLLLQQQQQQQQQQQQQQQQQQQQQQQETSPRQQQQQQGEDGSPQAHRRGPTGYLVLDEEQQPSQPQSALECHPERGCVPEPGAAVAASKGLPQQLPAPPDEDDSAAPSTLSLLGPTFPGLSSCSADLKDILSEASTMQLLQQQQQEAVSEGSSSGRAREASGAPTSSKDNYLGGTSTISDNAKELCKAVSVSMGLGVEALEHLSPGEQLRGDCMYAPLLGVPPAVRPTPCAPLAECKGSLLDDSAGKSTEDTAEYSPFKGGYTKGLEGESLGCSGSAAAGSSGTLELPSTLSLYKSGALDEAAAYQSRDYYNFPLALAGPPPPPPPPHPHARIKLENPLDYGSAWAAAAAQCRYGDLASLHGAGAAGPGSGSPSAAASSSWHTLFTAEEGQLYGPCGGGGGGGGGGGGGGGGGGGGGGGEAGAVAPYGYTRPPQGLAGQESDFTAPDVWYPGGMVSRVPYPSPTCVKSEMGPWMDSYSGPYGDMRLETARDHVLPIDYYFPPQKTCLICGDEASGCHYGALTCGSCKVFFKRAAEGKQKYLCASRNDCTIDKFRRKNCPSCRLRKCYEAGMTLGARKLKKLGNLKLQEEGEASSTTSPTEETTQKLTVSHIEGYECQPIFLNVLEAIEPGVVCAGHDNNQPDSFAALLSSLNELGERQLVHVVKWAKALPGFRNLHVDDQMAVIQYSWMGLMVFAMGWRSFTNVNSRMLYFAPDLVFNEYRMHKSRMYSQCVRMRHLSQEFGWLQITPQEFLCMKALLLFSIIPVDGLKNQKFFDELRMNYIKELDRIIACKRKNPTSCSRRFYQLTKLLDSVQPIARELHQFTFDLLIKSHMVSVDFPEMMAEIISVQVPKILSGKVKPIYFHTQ
Estrogen receptor (Homo sapiens), sequence (P03372 whole entry, looked up): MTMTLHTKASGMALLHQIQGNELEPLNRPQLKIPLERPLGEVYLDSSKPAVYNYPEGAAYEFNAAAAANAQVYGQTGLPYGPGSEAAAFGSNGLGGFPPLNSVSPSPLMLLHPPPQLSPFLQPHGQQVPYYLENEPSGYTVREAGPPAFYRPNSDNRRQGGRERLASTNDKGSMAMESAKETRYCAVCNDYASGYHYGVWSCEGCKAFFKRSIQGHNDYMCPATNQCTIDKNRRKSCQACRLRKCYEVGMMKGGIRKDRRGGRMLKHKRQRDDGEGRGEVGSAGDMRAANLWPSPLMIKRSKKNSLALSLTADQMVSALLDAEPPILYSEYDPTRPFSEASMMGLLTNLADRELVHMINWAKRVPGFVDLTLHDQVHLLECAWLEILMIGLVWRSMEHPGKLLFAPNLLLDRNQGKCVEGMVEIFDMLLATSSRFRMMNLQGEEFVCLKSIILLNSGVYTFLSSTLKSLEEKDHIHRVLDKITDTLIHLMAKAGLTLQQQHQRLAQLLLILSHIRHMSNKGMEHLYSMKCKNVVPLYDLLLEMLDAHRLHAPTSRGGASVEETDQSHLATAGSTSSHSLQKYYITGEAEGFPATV
Thyrotropin receptor (Homo sapiens), sequence (P16473 whole entry, looked up): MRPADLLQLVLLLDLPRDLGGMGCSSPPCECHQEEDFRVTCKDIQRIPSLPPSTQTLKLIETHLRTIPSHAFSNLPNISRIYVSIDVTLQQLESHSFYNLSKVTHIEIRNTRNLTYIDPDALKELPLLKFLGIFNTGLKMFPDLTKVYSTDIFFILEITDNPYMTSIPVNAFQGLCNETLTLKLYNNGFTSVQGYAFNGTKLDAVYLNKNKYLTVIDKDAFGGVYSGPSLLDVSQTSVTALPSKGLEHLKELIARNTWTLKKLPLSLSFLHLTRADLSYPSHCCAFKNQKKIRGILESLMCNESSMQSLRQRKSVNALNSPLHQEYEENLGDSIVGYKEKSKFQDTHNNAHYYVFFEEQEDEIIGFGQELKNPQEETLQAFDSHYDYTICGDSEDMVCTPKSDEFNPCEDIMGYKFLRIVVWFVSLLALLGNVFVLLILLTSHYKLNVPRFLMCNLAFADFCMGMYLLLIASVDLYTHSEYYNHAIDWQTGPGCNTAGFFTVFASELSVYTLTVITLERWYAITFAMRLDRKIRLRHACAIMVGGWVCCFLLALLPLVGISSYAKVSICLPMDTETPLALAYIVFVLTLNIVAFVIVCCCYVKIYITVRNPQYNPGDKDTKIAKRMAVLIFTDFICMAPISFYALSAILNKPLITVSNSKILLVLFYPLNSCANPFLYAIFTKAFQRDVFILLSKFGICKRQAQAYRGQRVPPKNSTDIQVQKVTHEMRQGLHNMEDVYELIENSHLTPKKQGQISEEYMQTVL

In the case of `O=C[C@H](O)[C@H](O)[C@H](O)CO`, the Potency result in assay [1], in assay [2], in assay [3], in assay [4], in assay [5] and in assay [7] was “inactive” each time. In addition, the Potency entry in [9], in assay [10], in assay [11], in assay [12], in assay [13] and in assay [14] was “inactive” throughout. For the same compound, the Potency result in [15] and in assay [16] was “inactive” each time. Further, the call in assay [6] and in assay [8] was inactive.

Turning to `CCN(CC)CCCN(c1ccccc1)C1Cc2ccccc2C1`, the Potency entry in [1], in assay [17], in [7], in [12] and in [13] was “inactive” in each case. For the same compound, the Potency in [2] is 29.8 µM (active); in [3] it was 11.9 µM (active); in assay [16], 23.7 µM (active). Further, the compound was classed as inactive in assay [6] and in assay [8].

For `c1ccc2c(c1)CCC2`, the Potency entry in assay [18], in assay [2], in [3], in [4], in assay [5] and in assay [17] was “inactive” throughout. In addition, the Potency result in assay [7], in [19], in assay [9], in assay [20], in assay [10] and in assay [11] was “inactive” each time. For the same compound, the Potency entry in assay [12], in assay [13], in assay [14], in [15] and in assay [16] was “inactive” throughout. In addition, the compound was classed as inactive in assay [6] and in [8].

For `O[C@@H](c1cc(C(F)(F)F)nc2c(C(F)(F)F)cccc12)[C@H]1CCCCN1`, the Potency result in assay [1], in assay [17], in assay [19], in assay [12], in assay [13] and in assay [14] was “inactive” throughout. Besides, the Potency in assay [3] was 21.1 µM (active); in assay [5], 16.8 µM (active); in assay [9], 23.7 µM (active); in assay [20] it was 26.6 µM (active); in assay [10], 26.6 µM (active); in assay [16] it was 26.6 µM (active). Moreover, the outcome in assay [6] was inactive.

Consider `CCCCN(CCCC)CCC(O)c1cc2c(Cl)cc(Cl)cc2c2cc(C(F)(F)F)ccc12` (centres undefined), for which the Potency entry in assay [1], in assay [17], in assay [7], in assay [9], in [20] and in assay [10] was “inactive” in each case. In addition, the Potency result in assay [11], in assay [12] and in [13] was “inactive” each time. In addition, the Potency in assay [3] is 7.5 µM (active); in assay [16], 26.6 µM (active). For the same compound, the compound was classed as inactive in assay [6] and in assay [8].

Take `O=S(O)O`: the activation is -0.957% [at 19 µM] in [1], -2.31% [at 15.8 µM] in [13] and 0.0945% [at 11.8 µM] in assay [15]. In addition, in [18], the activity, negative = inhibition is 1.38% [at 19 µM]. The activity change, negative = cytotoxicity in assay [5] is 4.33% [at 19 µM]; in assay [20], -0.356% [at 18.9 µM]; in assay [10], -3.11% [at 19 µM]; in [12], -1.2% [at 15.8 µM]; in [16], 6.89% [at 19 µM]. Moreover, in assay [6], the cAMP activity change is -1.65% [at 18.9 µM]. The activity change, negative = inhibition in assay [7] is 0.0817% [at 19 µM]. In addition, in assay [11], the viability change, negative = cytotoxic was 0.444% [at 15.8 µM].

Regarding `CC(C)N=C(N)/N=C(\N)Nc1ccc(Cl)cc1`, the Potency entry in [1], in assay [17], in assay [19], in assay [20], in [10] and in assay [11] was “inactive” each time. For the same compound, the Potency result in assay [12], in [13] and in [15] was “inactive” each time. Besides, in assay [3], the Potency is 23.7 µM (active). Further, the compound was called inactive in [8].

On to `OCCCS`, for which the Potency entry in assay [18], in assay [2], in assay [3], in assay [4], in [5] and in [17] was “inactive” throughout. Moreover, the Potency result in [7], in assay [19], in assay [20], in assay [10], in assay [11] and in assay [13] was “inactive” throughout. For the same compound, the Potency result in [16] was “inactive”. For the same compound, the result in assay [6] and in assay [8] was inactive.
